Measured values reported in PubChem BioAssay AID1159580 (chemical genetic matrix, 2015).
Values joined by “and” are separate entries in the source; they are usually repeats but may differ in a detail not shown here. Equal values may be shown once. Among all 5,500 compounds or so, about 2,000 (36%) were called active. Inconclusive results (about 18%) are left out. No stated cut-off is given here; in the data, active means normalized growth mostly below about 0.91 (no sharp cut-off); inconclusive means no clear call, values can overlap the other calls; inactive means mostly above about 0.92. Some of the results follow.

Assay: chemical genetic growth profiling, strain panel (AID 1159580);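 further: tested at 20 µM; growth read once vehicle control cultures reached saturation at 30 °C; 1 = growth at the plate median or of vehicle wells; lower values mean less growth of the strain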
Settings: S. cerevisiae deletion strains, growth OD

Measured: normalized growth

COc1cc([C@@H]2c3cc4c(cc3[C@H](O)[C@H]3COC(=O)[C@@H]23)OCO4)cc(OC)c1OC
inactive: locus YAL021C, strain ccr4, hits give low values 1 | locus YAL026C, strain drs2, hits give low values 1.03 | locus YAL030W, strain snc1, hits give low values 1.02 | locus YBL061C, strain skt5, hits give low values 1 | locus YBR009C, strain hhf1, hits give low values 1 | locus YBR021W, strain FUR4, hits give low values 1.04 | locus YBR023C, strain chs3, hits give low values 1.02 | locus YBR171W, strain sec66, hits give low values 1.02 | locus YBR229C, strain ROT2, hits give low values 1 | locus YBR231C, strain swc5, hits give low values 1.02 | locus YBR279W, strain paf1, hits give low values 1.02 | locus YCL011C, strain gbp2, hits give low values 1.02 | locus YCL016C, strain dcc1, hits give low values 1.01 | locus YCL029C, strain bik1, hits give low values 0.983 | locus YCL069W, strain vba3, hits give low values 1.02 | locus YCR088W, strain abp1, hits give low values 1.02 | locus YDL005C, strain med2, hits give low values 1.02 | locus YDL035C, strain GPR1, hits give low values 0.991 | locus YDL040C, strain nat1, hits give low values 1.02 | locus YDL074C, strain BRE1, hits give low values 0.949 | locus YDL101C, strain DUN1, hits give low values 1.01 | locus YDL134C, strain PPH21, hits give low values 1.03 | locus YDL185W, strain tfp1, hits give low values 0.945 | locus YDL192W, strain arf1, hits give low values 1.01 | locus YDR001C, strain nth1, hits give low values 1.02 | locus YDR069C, strain doa4, hits give low values 1.03 | locus YDR101C, strain arx1, hits give low values 0.98 | locus YDR137W, strain rgp1, hits give low values 1.05 | locus YDR159W, strain sac3, hits give low values 1.03 | locus YDR162C, strain NBP2, hits give low values 1.01 | locus YDR195W, strain ref2 1.04 | locus YDR297W, strain sur2, hits give low values 1.03 | locus YDR318W, strain mcm21, hits give low values 0.999 | locus YDR334W, strain swr1, hits give low values 1.02 | locus YDR335W, strain msn5, hits give low values 1.02 | locus YDR388W, hits give low values 0.988 | locus YDR392W, strain spt3, hits give low values 0.989 | locus YDR502C, strain sam2, hits give low values 0.989 | locus YEL003W, strain gim4, hits give low values 1.02 | locus YEL037C, strain rad23, hits give low values 1.01 | locus YEL061C, strain CIN8 (second series), hits give low values 1.02 | locus YEL061C, strain CIN8, hits give low values 1.01 | locus YER015W, strain faa2, hits give low values 1.02 | locus YER016W, strain bim1, hits give low values 1.02 | locus YER110C, hits give low values 0.98 | locus YER111C, strain swi4, hits give low values 1.01 | locus YER155C, strain BEM2 (second series), hits give low values 1.02 | locus YER155C, strain BEM2, hits give low values 0.986 | locus YER167W, strain BCK2, hits give low values 1 | locus YFR010W, strain ubp6, hits give low values 1.02 | locus YGL078C, strain dbp3, hits give low values 0.972 | locus YGL086W, strain mad1, hits give low values 0.983 | locus YGL167C, strain pmr1, hits give low values 1.02 | locus YGL173C, strain kem1, hits give low values 1.02 | locus YGL227W, strain vid30, hits give low values 1.03 | locus YGL240W, strain doc1, hits give low values 1.03 | locus YGL248W, strain PDE1, hits give low values 1.03 | locus YGL253W, strain hxk2, hits give low values 1.02 | locus YGR135W, strain pre9, hits give low values 1.02 | locus YGR229C, strain SMI1, hits give low values 1.02 | locus YGR252W, strain gcn5, hits give low values 1.17 | locus YHR013C, strain ard1, hits give low values 1.03 | locus YHR027C, strain rpn1, hits give low values 1.02 | locus YHR030C, strain SLT2, hits give low values 0.987 and 0.98 | locus YHR079C, strain IRE1 (second series), hits give low values 0.983 | locus YHR079C, strain IRE1, hits give low values 0.983 | locus YHR094C, strain hxt1, hits give low values 0.999 | locus YHR129C, strain ARP1, hits give low values 1.01 | locus YHR142W, strain chs7, hits give low values 1.03 | locus YHR200W, strain rpn10, hits give low values 0.976 | locus YIL066C, strain RNR3, hits give low values 1.01 | locus YIL073C, strain SPO22, hits give low values 0.961 | locus YIL125W, strain kgd1, hits give low values 0.994 | locus YIR030C, strain dcg1, hits give low values 0.995 | locus YJL092W, strain hpr5, hits give low values 1.02 | locus YJL095W, strain BCK1 (second series), hits give low values 1.02 | locus YJL095W, strain BCK1, hits give low values 1.05 and 0.988 | locus YJL115W, strain asf1, hits give low values 1.04 | locus YJL129C, strain trk1, hits give low values 1.04 | locus YJL134W, strain LCB3, hits give low values 0.986 | locus YJL154C, strain vps35, hits give low values 1.01 | locus YJL164C, strain tpk1, hits give low values 1 | locus YJL166W, strain qcr8, hits give low values 1.03 | locus YJL168C, strain set2, hits give low values 0.989 | locus YJL187C, strain SWE1 (second series), hits give low values 1.01 | locus YJR043C, strain POL32, hits give low values 1.01 | locus YJR066W, strain TOR1, hits give low values 0.917
